Assay results: PubChem BioAssay AID485314 (National Center for Advancing Translational Sciences (NCATS), 2010)
About 4,500 (1.3%) of roughly 340,000 compounds were called active. Another 5% or so got no clear call; they are omitted. Calls come from the whole dose curve; as a rule, active = well fitted inhibition curve with a large enough effect; inconclusive = small, poorly fitted or top-dose-only effect, or another doubt; inactive = no such curve, though single readings can be large or run the other way. This excerpt belongs to a sample that is enriched for actives.

molecular target: DNA polymerase beta (Homo sapiens) (UniProt P06746); assay: qHTS Assay for Inhibitors of DNA Polymerase Beta; settings: Pol beta primer extension/strand displacement, fluorescence kinetic; series mostly up to 114 µM
Method in brief: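 Curves were derived by four-parameter Hill fits of normalized qHTS data. The kinetic fluorescent primer-extension read was taken at 0 and 10 min after 50 nM substrate, following a 15 min room-temperature preincubation of 10 nM enzyme with compounds.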
Potency is the fitted concentration of half-maximal effect.

Potency, active:
Cc1nnc(SCC2=C(C(=O)O)N3C(=O)C(NC(=O)Cn4nc(C)c(Cl)c4C)C3SC2)s1 (stereo unspecified) 39.8 µM
CCN1/C(=C/c2ccc3ccc(C)cc3[n+]2CC)Sc2ccccc21 31.6 µM
Cc1ccc(N=C2NC(=O)/C(=C/C=C/c3ccco3)S2)cc1C 10 µM
Cc1ccc(-n2nc3ccc(NC(=O)/C=C/c4ccco4)cc3n2)cc1C 44.7 µM
Cc1ccccc1NC(=O)CN1C(=O)N/C(=C\c2cccn2-c2cccc(C(=O)O)c2)C1=O 2.24 µM
O=C(NCCc1ccco1)c1nn(Cc2ccccc2)c(=O)c2ccccc12 44.7 µM
O=C(COC(=O)[C@H](Cc1ccccc1)NC(=O)c1cccs1)Nc1cc(F)ccc1F 79.4 µM
CCOc1ccccc1NC(=O)Cc1cccs1 10 µM
COC(=O)c1ccccc1NC(=O)C1CCN(C(=O)N2CCOc3ccccc32)CC1 89.1 µM
O=C(COc1ccc(/C=N/NC(=O)c2ccc(O)cc2)cc1)Nc1ccc([N+](=O)[O-])cc1 2.24 µM
Cc1cc(C)c2nc3nc(C)cc(C)c3c(N)c2c1 39.8 µM
COc1ccccc1OCCOc1ccc(/C=N/n2cnnc2)cc1 44.7 µM
Nc1[nH]c(=S)nc2nc(-c3ccccc3)c(-c3ccccc3)nc12 22.4 µM
Cc1ccc(-c2nn(-c3ccccc3)cc2/C=C2\SC(=S)N(CCCCCC(=O)O)C2=O)o1 50.1 µM
CCSC1=C(C#N)C(=O)n2c1cc1c2CCCC1 39.8 µM
O=C(NC(=O)c1ccc(Cl)c(Cl)c1)OC1CCS(=O)(=O)C1 (stereo unspecified) 89.1 µM
Cc1ccccc1N1CC(C(=O)Nc2nnc(SCCC3OCCO3)s2)CC1=O (stereo unspecified) 14.1 µM
CCC(=O)N1c2ccc(S(=O)(=O)NCc3ccco3)cc2CC1C (stereo unspecified) 0.398 µM
CC(C)CNC(=O)COC(=O)/C=C/c1ccco1 28.2 µM

Potency, inactive:
COc1ccccc1-c1noc(-c2ccc(NCc3ccccc3)c([N+](=O)[O-])c2)n1
Cc1ccc(Cc2nc3ccccc3nc2SCC(=O)Nc2cccc(C(F)(F)F)c2)cc1
COc1cc(C(=O)NCCS(=O)(=O)N2CCN(c3ccccc3)CC2)cc(OC)c1OC
Cc1cc(/C=C2\SC(=Nc3ccc(N4CCOCC4)cc3)N(C)C2=O)c(C)n1-c1cccnc1
O=c1oc(-c2ccco2)nc2sc3c(c12)CCCCC3
CCc1ccc(NC(=O)Cn2c(=O)n(CCC(=O)NCc3ccc4c(c3)OCO4)c(=O)c3ccccc32)cc1
C/C(=N\NS(=O)(=O)c1ccc(Br)cc1)c1cccs1
CCOC(=O)C1CCN(C(c2ccc(F)cc2)c2sc3nc(-c4ccco4)nn3c2O)CC1 (stereo unspecified)
CCOc1cccc(-c2nn3c(-c4ccccn4)nnc3s2)c1
O=C(NCCCCCCNC(=O)NCc1ccco1)NCc1ccco1
COc1ccccc1N1CCN(CC(=O)NC(=O)NCc2ccco2)CC1
CC(=O)N1CCc2cc(Br)cc(S(=O)(=O)CCC(=O)NCCc3ccc(Cl)cc3)c21
Oc1c(C(c2ccc(F)cc2)N2CCN(Cc3ccccc3)CC2)sc2nc(-c3ccco3)nn12 (stereo unspecified)
COc1ccc2c(c1)Cc1sc(NC(=O)c3ccccc3Br)nc1-2
Cc1cccc(NC(=O)c2ccc(F)c(S(=O)(=O)N(C)C3CCCCC3)c2)c1
CCN(C(=O)CSc1nnc(C)n2c1cc1occc12)c1ccccc1
CCOC(=O)c1c(NC(=S)NC(=O)/C=C/c2cccs2)sc(C)c1C
COc1ccc(NC(=S)NCc2cccs2)c(OC)c1
CCCN1C(=O)C(O)(CC(=O)c2ccc(CC)cc2)c2cc(Br)ccc21 (stereo unspecified)
Cc1cccc(NC(=O)/C(=C\c2ccco2)NC(=O)c2ccccc2)c1
Cc1cccc(-n2ccnc2SCC(=O)Nc2cc(C(F)(F)F)ccc2Cl)c1
CCOc1cccc2cc(-c3cn4c(n3)sc3cc(C)ccc34)c(=O)oc12
CCN(CC)S(=O)(=O)c1nnc(NC(=O)COc2ccccc2Cl)s1
Cc1nn(-c2ccc(F)cc2)c(-n2cccc2)c1C(=O)N1CCN(c2ccccc2)CC1
O=C(CSc1nccn1-c1ccc(F)cc1)Nc1cccc2ccccc12
COc1ccccc1/C=C/c1nc(C#N)c(NC(C)c2ccccc2)o1 (stereo unspecified)
NC(=O)c1c(NC(=O)CSc2nc(N)cc(=O)[nH]2)sc2c1CCCC2
O=C(Nc1nnc(Cc2ccccc2)s1)c1cnccn1
Cc1ccc(CSc2nc3cccnc3n2Cc2ccc(C(=O)NC3CC3)cc2)cc1
COC(=O)c1sc2ncccc2c1-n1c(C)ccc1C
COC(=O)c1ccccc1NS(=O)(=O)c1ccc2c(c1)CCCN2C(C)=O
CC1CCN(S(=O)(=O)c2ccc(NC(=O)C3CC(=O)N(c4ccccc4)C3)cc2)CC1 (stereo unspecified)
COc1ccc(C(=O)Nc2cc(C)ccc2NC(=O)COc2ccccc2)cc1
Cc1nnc(NC(=O)CSc2nc3c([nH]c4ccccc43)c(=O)n2-c2cccc(Cl)c2)s1
CCOc1ccccc1NC(=O)CN1CCCN(Cc2cccc(Cl)c2)S1(=O)=O
CCOC(=O)c1c(C)oc2ccc(N(C(=O)c3ccncc3)S(=O)(=O)c3ccc(CC)cc3)cc12
Cc1cc(F)ccc1NS(=O)(=O)c1ccc(-n2cccn2)cc1
CC(C)c1ccc(Cn2c(COc3ccccc3)nc3ccccc32)cc1
O=C(CSc1nc(=O)[nH]c2c1CCCC2)Nc1cc(C(F)(F)F)ccc1Cl
CC(C)(C)c1ccc(OCC(=O)N2CCC(c3nc4ccccc4s3)CC2)cc1
COc1cccc(NC(=O)N(Cc2cn(C)c3ccccc23)C2CCCCCC2)c1
O=C1CSC(=S)N1c1ccc(O)cc1
COc1ccc(N2CCN(C(=O)C3CCN(S(=O)(=O)c4ccc(C)cc4)CC3)CC2)cc1
S=c1[nH]nc(-c2cc(-c3ccsc3)n[nH]2)n1-c1ccccc1
O=C(NCc1ccccc1Cl)c1cccn1-c1nnc(N2CCCCC2)s1
CCN(CC)c1ccc(NC(=O)Cn2nc3c(cc2=O)CCCC3)c(C)c1
Cc1c(C(=O)Nc2cccc(Cl)c2)oc2ccc(S(=O)(=O)N3CCOCC3)cc12
O=C(CC1N=C2c3ccccc3N=C(SCc3cccc(Cl)c3)N2C1=O)NCc1ccc2c(c1)OCO2 (stereo unspecified)
COc1cccc(Cn2c(SCc3ccc(C(=O)N4CCC(C)CC4)cc3)nc3ccncc32)c1
CCc1nn(CC(=O)N2CCN(CC)CC2)c(=O)c2cccn12
COc1cc(CNCCSc2nnnn2C)ccc1OCc1ccc(Cl)cc1Cl
Cc1ccccc1CNC(=O)c1cccc(NC(=O)c2nsc3ccccc23)c1
Cc1ccc(CNC(=O)CCc2c(C)nn(-c3ccc(N4CCCC4)nn3)c2C)cc1
CCc1nc2c(cnn2-c2ccc(C)cc2)c(=O)n1-c1ccc(C)cc1
O=C(CSCc1cnn(-c2ccccc2)c1-n1cccc1)NCc1ccc(Cl)cc1
CCc1ccccc1N(C)C(=O)C1CCCN(c2ncnc3onc(-c4ccc(F)cc4)c23)C1 (stereo unspecified)
O=c1[nH]c(N2CCOCC2)nc2ccccc12
Cc1ccc(-c2nn(CCC(=O)Nc3ccc(OC(F)(F)F)cc3)c(=O)c3ccccc23)cc1
Cc1ccc(-c2nnc(SCC(=O)NCc3ccccc3)nc2-c2ccc(C)cc2)cc1
O=C(CSc1ccc(-c2ccco2)nn1)Nc1cccc(F)c1
Cc1cc([N+](=O)[O-])ccc1NC(=O)c1ccc(NC(=O)C(C)C)cc1
CC(=C/c1ccccc1)/C=N/NC(=O)c1cc(C)oc1C
COc1ccc(OCC(=O)Nc2ccc(NC(=O)c3ccco3)c(C)c2)cc1
O=c1c2ccccc2oc2nc(C3CCCCC3)n(Cc3ccco3)c(=O)c12
COc1ccc(OC)c(CNC(=O)CN2C(=O)CCn3nc(-c4cn(C)c5ccccc45)cc32)c1
COc1ccc(Cn2ccnc2SCC(=O)Nc2ccc3c(c2)OCO3)cc1
COc1cccc(C(=O)Nc2ccc(-c3cc(C(F)(F)F)nn3-c3ccccc3)cc2)c1
COc1ccc2[nH]c(C(=O)Nc3ccccc3Cl)cc2c1
CCC1=Nc2cc(C(=O)NCC(C)c3ccccc3)ccc2Sc2ccc(C)cc21 (stereo unspecified)
Cc1c(NC(=O)C(C)(C)C)cccc1-c1nc2ccccc2s1
Cc1ccc(C)c(Oc2c(C(F)(F)F)oc3c(CN4CCN(C)CC4)c(O)ccc3c2=O)c1
O=S(=O)(NCC(c1ccccc1)N1CCc2ccccc21)c1ccccc1 (stereo unspecified)
O=C(NCCc1csc(-c2ccc(C(F)(F)F)cc2)n1)C(=O)Nc1ccc(F)c(Cl)c1
Cc1c(C)c2ccc(OCC(=O)N3CCC(C(=O)O)CC3)c(C)c2oc1=O
COc1ccc(C(=O)NNC(=S)NC(=O)c2ccccc2)cc1
COc1cc2nc(NCC(C)c3ccccc3)n3nc(-c4ccccc4)nc3c2cc1OC (stereo unspecified)
Cc1c(C(=O)NCc2ccccc2Br)oc2ccc3c(c12)C(=O)CC(C)(C)O3
O=C(c1cnn(-c2ccc(F)cc2)c1-n1cccc1)N1CCN(c2ccc(F)cc2)CC1
Cc1ccc(NC(=O)C(=O)NCc2ccco2)c(C)c1
O=C(c1cc2cc(Br)cc(Br)c2oc1=O)N1CCOCC1
O=C(C1CCC(Cn2c(=O)c3sccc3n(Cc3ccccc3F)c2=O)CC1)N1CCCCC1 (stereo unspecified)
COc1ccc(S(=O)(=O)Nc2cc3c(C(=O)OC(C)C)c(C)oc3c3ccccc23)cc1
